Assay outcomes: PubChem BioAssay, Milwaukee Institute for Drug Discovery
Hits are enriched below; roughly 7.6% of the tested compounds scored in any of these assays.
Cy5 interf NS3h: counter-screen for HCV NS3 helicase inhibitors: fluorescence interference | Cy5-dT15 DNA with NS3h; actives lie on both sides; signal over control mean, under 1 quenches | actives 6% (n = 16,000) | fluorescence interference ratio at 100 µM;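 active = compound fluorescence over control fluorescence at most 0.8, a quencher, or at least a set upper limit, an enhancer; inactive = ratio between 0.8 and the set upper limit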
NS3h inh CB: hepatitis C NS3 helicase inhibition, primary screen; NS3h Cy5-dT15 DNA binding, fluorescence polarization; inhibition, % at 100 µM; actives 1.6% (n = 16,000);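 active = inhibition above the average over every tested compound plus 3 SD, cut at about 40% in these data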
HCV NS3h conf: hepatitis C NS3 helicase inhibition, confirmation. NS3h binding to Cy5-dT15 DNA, fluorescence polarization. actives 20% (n = 240). inhibition, % at 100 µM. shares compounds with NS3h inh CB. AID 720485;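 active = percent inhibition of 50% or more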
SSB-DNA FP CB: E. coli SSB-DNA binding inhibition, NS3h counter-screen | shares compounds with NS3h inh CB | E. coli SSB binding Cy5-dT15, fluorescence polarization | inhibition, % at 100 µM | actives 40% (n = 240) | AID 720486;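 active = inhibition of at least 50%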;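 also: displacers lower Cy5 polarization so higher inhibition means more SSB displaced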
Target sequence (P0AGE0 whole entry, looked up): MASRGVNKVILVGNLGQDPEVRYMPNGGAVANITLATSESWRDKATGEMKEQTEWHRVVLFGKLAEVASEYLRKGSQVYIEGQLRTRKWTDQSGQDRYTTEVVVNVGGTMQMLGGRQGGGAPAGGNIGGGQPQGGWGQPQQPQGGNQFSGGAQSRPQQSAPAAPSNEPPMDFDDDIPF
Cy5 SSB interf: counter-screen for HCV NS3 helicase inhibitors: fluorescence interference; shares compounds with NS3h inh CB; Cy5-dT15/E. coli SSB fluorescence interference; actives lie on both sides; fluorescence interference ratio at 100 µM; actives 8% (n = 240);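 active = fluorescence interference ratio at or above 1.2, signal boosting, or at or below 0.8, signal quenching; inactive = ratio between 0.8 and 1.2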;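 also: ratio of compound well signal to mean negative control signal so 1 means no effect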
Cy5 fluor confirm: confirmation counter-screen for HCV NS3 helicase inhibitors: fluorescence interference. Cy5-dT15 DNA/NS3h fluorescence interference counterscreen. shares compounds with NS3h inh CB. fluorescence interference ratio at 100 µM, hits read low. actives 44% (n = 240);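 active = fluorescence interference ratio at or below 0.8 quencher or at or above a set limitenhancer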;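 also: ratio of compound fluorescence to mean of negative controls so 1 means no interference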
* hit, by the source's call; ! = a repeat was not active.

SMILES | Cy5 interf NS3h | NS3h inh CB | others
CC(C)N1CCN(Cc2cc(Br)ccc2O)CC1 | 0.95 | -13
O=C1NC(=S)N(c2ccccc2)C(=O)/C1=C/c1ccco1 | 0.89 | 94* | HCV NS3h conf=63*;SSB-DNA FP CB=100*;Cy5 SSB interf=0.93;Cy5 fluor confirm=0.71*
Cc1ccc(C(=O)Nc2ccc(N/C(N)=N\[N+](=O)[O-])cc2)cc1 | 1 | -2
O=[N+]([O-])c1ccc(NCCCO)c2ncccc12 | 0.93 | -14
Cc1cc(/C=C2\C(=O)NC(=O)N(c3cccc(Br)c3)C2=O)c(C)n1C | 1.2 | 5
COc1ccc(-c2ccc(C=C3C(=O)NC(=O)NC3=O)o2)c([N+](=O)[O-])c1 | 0.44* | 38
Oc1ccc(Br)cc1CN1CCN(Cc2ccc(F)cc2)CC1 | 1 | -7
O=c1oc2ccccc2c2c1C(c1ccccc1)c1c(c3ccccc3oc1=O)O2 | 1 | -4
CC1(C)CN1S(=O)(=O)c1ccc(Cl)cc1 (centres undefined) | 1.1 | -20
O=C1NC(=O)N(c2ccccc2F)C(=O)/C1=C/c1ccc(-c2cc(C(=O)O)ccc2Cl)o1 | 1.1 | 36 | HCV NS3h conf=92*;SSB-DNA FP CB=28;Cy5 SSB interf=0.98;Cy5 fluor confirm=0.83
COc1ccc(C2c3c(c4ccccc4oc3=O)Oc3c2c(=O)oc2ccccc32)cc1Cn1nc(C)c([N+](=O)[O-])c1C | 1 | 2
O=C1NC(=O)N(c2ccc(Cl)cc2)C(=O)/C1=C/c1ccccc1 | 0.97 | -28
COc1ccc(C2c3c(c4ccccc4oc3=O)Oc3c2c(=O)oc2ccccc32)cc1 | 0.98 | 0
Cc1ccc(C)n1-c1ccc(N2CCNCC2)c([N+](=O)[O-])c1 | 0.32* | -18
O=C1NC(=S)N(c2ccccc2)C(=O)/C1=C/c1ccc(-c2ccc(C(=O)O)c(Cl)c2)o1 | 1.1 | 68* | HCV NS3h conf=66*;SSB-DNA FP CB=95*;Cy5 SSB interf=0.84;Cy5 fluor confirm=0.93
O=C1CC(=O)N(c2ccc(F)cc2)C(=S)N1 | 1 | -3
CCCCCC1(C)NCCN2C(=O)CSC21 (centres undefined) | 1 | 3
Cc1cc(OCc2ccc(Cl)cc2)c2c3c(c(=O)oc2c1)CCC3 | 1.1 | 6
COC(=O)N1[C@H](c2ccccc2)[C@@H]1c1ccccc1 | 0.68* | 13
COc1ccc(CN2CCNCC2)c(OC)c1 | 1 | -11
Cc1cc(C=C2C(=O)NC(=O)NC2=O)c(C)n1-c1cccnc1 | 1.1 | 47* | HCV NS3h conf=-3;SSB-DNA FP CB=8;Cy5 SSB interf=1;Cy5 fluor confirm=0.76*
COc1ccc(C=C2C(=O)NC(=O)NC2=O)cc1OCc1ccc(Cl)cc1Cl | 0.61* | -19
CC(C)Oc1ccccc1C=C1C(=O)NC(=O)NC1=O | 1 | 42* | HCV NS3h conf=18;SSB-DNA FP CB=17;Cy5 SSB interf=0.98;Cy5 fluor confirm=0.92
COc1ccccc1OCC(=O)N1CCN(C)CC1 | 1 | 1
O=C(Cn1c[n+]([N-][N+](=O)[O-])cn1)Nc1ccc([N+](=O)[O-])cc1 | 1 | 12
SMILES | Cy5 interf NS3h | NS3h inh CB | others
O=C1NC(=O)C(=Cc2ccc(-c3ccc(C(=O)O)cc3)o2)C(=O)N1 | 0.97 | 69* | HCV NS3h conf=29;SSB-DNA FP CB=32;Cy5 SSB interf=0.9;Cy5 fluor confirm=0.8*
CC(C)OC(NC(=O)c1ccco1)C(Cl)(Cl)Cl (centres undefined) | 0.95 | 7
CC1=NN(c2ccccc2)C(=O)C1=Cc1c(O)[nH]c(=O)[nH]c1=O | 0.71* | 14
COc1cc(C=C2C(=O)NC(=O)NC2=O)cc(Cl)c1O | 0.93 | 38
O=C1/C(=C/c2ccccc2O)N2CCC1CC2 | 1.1 | -5
O=C(Nc1ccc(Br)cc1C(=O)c1ccccc1)c1ccc(F)cc1 | 1 | -5
O=C1NC(=S)NC(=O)C1=Cc1ccc(-c2cc(Cl)c([N+](=O)[O-])cc2Cl)o1 | 0.88 | 25
O=C1c2ccccc2C(=O)N1Cc1nc2ccccc2c(=O)n1-c1ccncc1 | 0.95 | -1
OC1C2CCCC1C(N1CCCCC1)CC2 (centres undefined) | 0.99 | 1
COc1ccc(O)c(CN2CCN(Cc3ccc(Br)cc3)CC2)c1 | 1 | 4
Cc1cc([N+](=O)[O-])nn1CC(=O)Nc1ccc(Cl)cc1C(=O)c1ccccc1 | 0.57* | 9
CCCc1ccc(OCCNc2ccc([N+](=O)[O-])c3cccnc23)cc1 | 1 | 11
O=C(Cn1c[n+]([N-][N+](=O)[O-])cn1)Nc1ccc(NC(=O)Cn2c[n+]([N-][N+](=O)[O-])cn2)cc1 | 0.76* | -6
O=C(Cn1c[n+]([N-][N+](=O)[O-])cn1)N1CCN(C(=O)Cn2c[n+]([N-][N+](=O)[O-])cn2)CC1 | 1.1 | 0
